In the supplement of paper PMC11555231:

Each binder was assayed against PADI4, Q9UM07 (assay: log2 enrichment score relative to parent PADI4_3 peptide (binding to PADI4); higher = tighter binding than parent). Details: CaCl2: 10 mM.
In short: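 A cyclic peptide library for mRNA display was built with every internal parent position randomised through NNK codons, a C-terminal HA tag, and methionine reassigned to N-methyl-alanine, then purified on anti-HA beads. A single selection round was run in triplicate against biotinylated His-tagged human PADI4 (100 nM) immobilised on beads, in HEPES/NaCl buffer containing 10 mM CaCl2, DTT, Tween and blockers, with equilibrating washes over 10–12 h at RT. Both the input and eluted libraries were sequenced. Log2 enrichment of bound over input is reported relative to parent as a mean with standard deviation.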

Sequence of PADI4, Q9UM07 (Q9UM07 whole entry): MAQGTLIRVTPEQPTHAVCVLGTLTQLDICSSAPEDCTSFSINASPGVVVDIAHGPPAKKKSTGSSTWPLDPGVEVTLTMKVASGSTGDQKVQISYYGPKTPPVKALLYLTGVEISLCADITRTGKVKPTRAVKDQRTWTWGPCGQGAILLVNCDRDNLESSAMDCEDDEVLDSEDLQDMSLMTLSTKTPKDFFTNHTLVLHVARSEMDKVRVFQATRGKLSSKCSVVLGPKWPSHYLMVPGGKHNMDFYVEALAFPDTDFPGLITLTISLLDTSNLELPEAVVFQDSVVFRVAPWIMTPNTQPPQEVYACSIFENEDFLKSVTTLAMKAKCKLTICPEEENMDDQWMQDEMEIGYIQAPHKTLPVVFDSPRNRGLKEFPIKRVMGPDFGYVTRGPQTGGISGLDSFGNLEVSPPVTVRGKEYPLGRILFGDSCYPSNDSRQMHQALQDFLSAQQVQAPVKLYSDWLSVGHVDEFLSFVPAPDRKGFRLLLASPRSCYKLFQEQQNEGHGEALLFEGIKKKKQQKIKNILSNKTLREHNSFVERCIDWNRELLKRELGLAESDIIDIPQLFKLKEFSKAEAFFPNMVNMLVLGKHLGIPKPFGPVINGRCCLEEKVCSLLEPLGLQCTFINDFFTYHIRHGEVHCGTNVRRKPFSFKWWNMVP

Binder | log2 enrichment score
YREHHYRHPKYCG [PADI4_3_D3E D3E] | -2.84
YRDHHYCHPKYCG [PADI4_3_R7C R7C] | -0.84
YRDHHTRHPKYCG [PADI4_3_Y6T Y6T] | -2.52
YRDTHYRHPKYCG [PADI4_3_H4T H4T] | -3.53
YRDHHYRHPKSCG [PADI4_3_Y11S Y11S] | -4.12
YRDDHYRHPKYCG [PADI4_3_H4D H4D] | -4.33
YRDHHYRHEKYCG [PADI4_3_P9E P9E] | -1.89
YRDHHYEHPKYCG [PADI4_3_R7E R7E] | -0.753
YEDHHYRHPKYCG [PADI4_3_R2E R2E] | -2.93
YRDHSYRHPKYCG [PADI4_3_H5S H5S] | -3.98
YRDHHYTHPKYCG [PADI4_3_R7T R7T] | -1.3
YRDHHYRCPKYCG [PADI4_3_H8C H8C] | -2.95
YSDHHYRHPKYCG [PADI4_3_R2S R2S] | -2.91
YRDHHYSHPKYCG [PADI4_3_R7S R7S] | -0.05
YRDHHYRHPEYCG [PADI4_3_K10E K10E] | -1.11
YRDHHYRHPKTCG [PADI4_3_Y11T Y11T] | -3.95
YRDHHERHPKYCG [PADI4_3_Y6E Y6E] | -1.85
YRDHHYRHSKYCG [PADI4_3_P9S P9S] | -1.69
YRDHEYRHPKYCG [PADI4_3_H5E H5E] | -4.25
YCDHHYRHPKYCG [PADI4_3_R2C R2C] | -2.34
YRDHHYRTPKYCG [PADI4_3_H8T H8T] | -3.89

Binder | log2 enrichment score
YRDHHCRHPKYCG [PADI4_3_Y6C Y6C] | -3.47
YRDEHYRHPKYCG [PADI4_3_H4E H4E] | -3.05
YRDHHYRHPKECG [PADI4_3_Y11E Y11E] | -4.21
YRDCHYRHPKYCG [PADI4_3_H4C H4C] | -3.15
YRDHHYRHPKCCG [PADI4_3_Y11C Y11C] | -3.92
YRDHHYREPKYCG [PADI4_3_H8E H8E] | -3.8
YRDHHYRSPKYCG [PADI4_3_H8S H8S] | -2.81
YRTHHYRHPKYCG [PADI4_3_D3T D3T] | -3.58
YTDHHYRHPKYCG [PADI4_3_R2T R2T] | -1.69
YRCHHYRHPKYCG [PADI4_3_D3C D3C] | -4.3
YRDHHYRHPTYCG [PADI4_3_K10T K10T] | 0.237
YRSHHYRHPKYCG [PADI4_3_D3S D3S] | -3.9
YRDSHYRHPKYCG [PADI4_3_H4S H4S] | -2.9
YRDHCYRHPKYCG [PADI4_3_H5C H5C] | -4
YRDHTYRHPKYCG [PADI4_3_H5T H5T] | -3.62
YRDHHYRHTKYCG [PADI4_3_P9T P9T] | -1.92
YRDHHYRHPSYCG [PADI4_3_K10S K10S] | -1.42
YRDHHYRHPCYCG [PADI4_3_K10C K10C] | -2.06
YRDHHSRHPKYCG [PADI4_3_Y6S Y6S] | -2.21
YRDHHYRHPKYCG [PADI4_3_D3D D3D] | 0
YRDHHYRHCKYCG [PADI4_3_P9C P9C] | -2.79
